In PubChem BioAssay (EPA / NIEHS):
Inconclusive results are not listed. Activity calls are given as the source filed them. Rule for the calls: active = hit-call score of the fitted dose curve at least 0.9, where 1 is the maximum; inconclusive = response in the unintended direction; inactive = score below 0.9.

Assay: Tanguay_ZF_120hpf_EYE_legacy: (Legacy) Oregon State University Tanguay Lab 120 Hour Post-fertilization zebrafish Assay for Eye Malformation (AID 2283636);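 note: binary presence or absence of eye malformation scored by brightfield in 120 hpf larvae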
How it was run: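 Dechorionated Tropical 5D zebrafish embryos, one per well from 6 hpf, static exposure to 120 hpf at 28C, 0.64% DMSO. Eye malformation scored present/absent by brightfield; dead embryos not scored.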
In the case of `Cc1cc(-c2ccc(N)c(C)c2)ccc1N`, the outcome is reported as “inactive”. With `CCOC(=O)C(O)(c1ccc(Cl)cc1)c1ccc(Cl)cc1` the outcome was “inactive”. For `ClC(Cl)=C(c1ccc(Cl)cc1)c1ccc(Cl)cc1`, the outcome was “inactive”. In the case of `NS(=O)(=O)C(F)(F)C(F)(F)C(F)(F)C(F)(F)C(F)(F)C(F)(F)C(F)(F)C(F)(F)F`, the outcome is reported as “inactive”. In the case of `CC(c1ccc(O)cc1)(c1ccc(O)cc1)c1ccc(O)cc1`, the outcome is reported as “inactive”. For `CN(C)CCO`, the outcome was “inactive”. With `c1cc2ccc3cccc4ccc(c1)c2c34` the outcome was “inactive”. With `CCC(C)(c1ccc(O)cc1)c1ccc(O)cc1` the AC50 was 46.2 µM (active). In the case of `ClC1=C(Cl)[C@]2(Cl)[C@@H]3[C@@H](Cl)[C@H]4O[C@H]4[C@@H]3C1(Cl)C2(Cl)Cl`, the outcome is reported as “inactive”. In the case of `Oc1ccc(C(c2ccc(O)cc2)(C(F)(F)F)C(F)(F)F)cc1`, the AC50 is reported as 53.9 µM (active). For `C=CC(=O)NCNC(=O)C=C`, the outcome was “inactive”. With `Cc1ccc(O)c(C)c1` the outcome was “inactive”. In the case of `CC(C)(O)C(=O)Nc1ccc([N+](=O)[O-])c(C(F)(F)F)c1`, the AC50 is reported as 21.7 µM (active). For `C[C@]12CCC(=O)C=C1CC[C@@H]1[C@@H]2CC[C@]2(C)C(=O)CC[C@@H]12`, the AC50 was 45.5 µM (active). With `CC(C)C(=O)OCC(C)(C)C(OC(=O)C(C)C)C(C)C` (stereo unspecified) the outcome was “inactive”. For `O=NN(c1ccccc1)c1ccccc1`, the outcome was “inactive”. For `O=C(N[C@H]1CN2CCC1CC2)c1cc2ccoc2cn1`, the outcome was “inactive”. For `CO/C=C(/C(=O)OC)c1ccccc1COc1cccc(C(F)(F)F)n1`, the AC50 was 3.83 µM (active). For `CCC(C)c1cc([N+](=O)[O-])cc([N+](=O)[O-])c1O` (stereo unspecified), the outcome was “inactive”. With `COS(=O)(=O)OC` the outcome was “inactive”. In the case of `Nc1ccc(-c2ccc(N)cc2)cc1`, the outcome is reported as “inactive”. In the case of `Cc1cccc([N+](=O)[O-])c1`, the outcome is reported as “inactive”. With `O=C(O)C(F)(F)C(F)(F)C(F)(F)C(F)(F)C(F)(F)C(F)(F)C(F)(F)C(F)(F)F` the outcome was “inactive”. With `CCCCCCCCCC[N+](C)(C)CCCCCCCCCC` the outcome was “inactive”. With `CC(C)(c1ccccc1)c1ccc(O)cc1` the outcome was “inactive”. With `ClC1=C(Cl)[C@]2(Cl)[C@@H]3[C@H]4C[C@H]([C@@H]5O[C@H]45)[C@@H]3[C@@]1(Cl)C2(Cl)Cl` the outcome was “inactive”. With `Clc1ccc(Cl)cc1` the outcome was “inactive”. With `Oc1c(Cl)c(Cl)c(Cl)c(Cl)c1Cl` the outcome was “inactive”. For `O=C(NC(=O)c1c(F)cccc1F)Nc1cc(Cl)c(OC(F)(F)C(F)F)c(Cl)c1`, the outcome was “inactive”.

Assay: Tanguay_ZF_120hpf_SNOU_legacy: (Legacy) Oregon State University Tanguay Lab 120 Hour Post-fertilization zebrafish Assay for Snout Malformation (AID 2283637)
How it was run: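 Dechorionated tropical 5D wild-type zebrafish embryos exposed statically from 6 to 120 hpf at 28C, one per well, in 0.64% DMSO. Snout malformation scored as present/absent by brightfield at 120 hpf; dead embryos not scored.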
With `Cc1cc(-c2ccc(N)c(C)c2)ccc1N` the outcome was “inactive”. In the case of `CCOC(=O)C(O)(c1ccc(Cl)cc1)c1ccc(Cl)cc1`, the outcome is reported as “inactive”. In the case of `ClC(Cl)=C(c1ccc(Cl)cc1)c1ccc(Cl)cc1`, the outcome is reported as “inactive”. For `NS(=O)(=O)C(F)(F)C(F)(F)C(F)(F)C(F)(F)C(F)(F)C(F)(F)C(F)(F)C(F)(F)F`, the outcome was “inactive”. For `CC(c1ccc(O)cc1)(c1ccc(O)cc1)c1ccc(O)cc1`, the outcome was “inactive”. In the case of `CN(C)CCO`, the outcome is reported as “inactive”. For `c1cc2ccc3cccc4ccc(c1)c2c34`, the outcome was “inactive”. In the case of `CCC(C)(c1ccc(O)cc1)c1ccc(O)cc1`, the AC50 is reported as 46.2 µM (active). For `ClC1=C(Cl)[C@]2(Cl)[C@@H]3[C@@H](Cl)[C@H]4O[C@H]4[C@@H]3C1(Cl)C2(Cl)Cl`, the outcome was “inactive”. With `Oc1ccc(C(c2ccc(O)cc2)(C(F)(F)F)C(F)(F)F)cc1` the AC50 was 53.8 µM (active). With `C=CC(=O)NCNC(=O)C=C` the outcome was “inactive”. With `Cc1ccc(O)c(C)c1` the outcome was “inactive”. With `CC(C)(O)C(=O)Nc1ccc([N+](=O)[O-])c(C(F)(F)F)c1` the AC50 was 7.43 µM (active). With `C[C@]12CCC(=O)C=C1CC[C@@H]1[C@@H]2CC[C@]2(C)C(=O)CC[C@@H]12` the AC50 was 37.7 µM (active). In the case of `CC(C)C(=O)OCC(C)(C)C(OC(=O)C(C)C)C(C)C` (stereo unspecified), the outcome is reported as “inactive”. With `O=NN(c1ccccc1)c1ccccc1` the outcome was “inactive”. With `O=C(N[C@H]1CN2CCC1CC2)c1cc2ccoc2cn1` the outcome was “inactive”. For `CO/C=C(/C(=O)OC)c1ccccc1COc1cccc(C(F)(F)F)n1`, the AC50 was 2.99 µM (active). For `CCC(C)c1cc([N+](=O)[O-])cc([N+](=O)[O-])c1O` (stereo unspecified), the outcome was “inactive”. For `COS(=O)(=O)OC`, the outcome was “inactive”. With `Nc1ccc(-c2ccc(N)cc2)cc1` the outcome was “inactive”. In the case of `Cc1cccc([N+](=O)[O-])c1`, the outcome is reported as “inactive”. For `O=C(O)C(F)(F)C(F)(F)C(F)(F)C(F)(F)C(F)(F)C(F)(F)C(F)(F)C(F)(F)F`, the outcome was “inactive”. With `CCCCCCCCCC[N+](C)(C)CCCCCCCCCC` the outcome was “inactive”. In the case of `ClC1=C(Cl)[C@]2(Cl)[C@@H]3[C@H]4C[C@H]([C@@H]5O[C@H]45)[C@@H]3[C@@]1(Cl)C2(Cl)Cl`, the outcome is reported as “inactive”. In the case of `Clc1ccc(Cl)cc1`, the outcome is reported as “inactive”. With `Oc1c(Cl)c(Cl)c(Cl)c(Cl)c1Cl` the outcome was “inactive”. For `O=C(NC(=O)c1c(F)cccc1F)Nc1cc(Cl)c(OC(F)(F)C(F)F)c(Cl)c1`, the outcome was “inactive”. In the case of `Clc1ccc(C(c2ccccc2Cl)C(Cl)(Cl)Cl)cc1` (stereo unspecified), the outcome is reported as “inactive”.

Assay: Tanguay_ZF_120hpf_JAW_legacy: (Legacy) Oregon State University Tanguay Lab 120 Hour Post-fertilization zebrafish Assay for Jaw Malformation (AID 2283638);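 for AC50: active means more embryos with jaw malformation than DMSO controls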
How it was run: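 Binary jaw-malformation call at 120 hpf by brightfield microscopy. Embryos (Tropical 5D strain, chorion removed at 4 hpf) were dosed statically at 6 hpf, one per well, at 28C with 0.64% DMSO. Embryos that died were not scored.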
With `Cc1cc(-c2ccc(N)c(C)c2)ccc1N` the outcome was “inactive”. In the case of `CCOC(=O)C(O)(c1ccc(Cl)cc1)c1ccc(Cl)cc1`, the outcome is reported as “inactive”. With `ClC(Cl)=C(c1ccc(Cl)cc1)c1ccc(Cl)cc1` the outcome was “inactive”. With `NS(=O)(=O)C(F)(F)C(F)(F)C(F)(F)C(F)(F)C(F)(F)C(F)(F)C(F)(F)C(F)(F)F` the outcome was “inactive”. For `CC(c1ccc(O)cc1)(c1ccc(O)cc1)c1ccc(O)cc1`, the outcome was “inactive”. With `CN(C)CCO` the outcome was “inactive”. In the case of `CCC(C)(c1ccc(O)cc1)c1ccc(O)cc1`, the AC50 is reported as 47.3 µM (active). With `ClC1=C(Cl)[C@]2(Cl)[C@@H]3[C@@H](Cl)[C@H]4O[C@H]4[C@@H]3C1(Cl)C2(Cl)Cl` the outcome was “inactive”. With `Oc1ccc(C(c2ccc(O)cc2)(C(F)(F)F)C(F)(F)F)cc1` the AC50 was 54.7 µM (active). For `C=CC(=O)NCNC(=O)C=C`, the outcome was “inactive”. For `Cc1ccc(O)c(C)c1`, the outcome was “inactive”. For `CC(C)(O)C(=O)Nc1ccc([N+](=O)[O-])c(C(F)(F)F)c1`, the AC50 was 23.1 µM (active). With `C[C@]12CCC(=O)C=C1CC[C@@H]1[C@@H]2CC[C@]2(C)C(=O)CC[C@@H]12` the AC50 was 38.3 µM (active). With `CC(C)C(=O)OCC(C)(C)C(OC(=O)C(C)C)C(C)C` (stereo unspecified) the AC50 was 41.6 µM (active). With `O=NN(c1ccccc1)c1ccccc1` the outcome was “inactive”. With `O=C(N[C@H]1CN2CCC1CC2)c1cc2ccoc2cn1` the outcome was “inactive”. For `CO/C=C(/C(=O)OC)c1ccccc1COc1cccc(C(F)(F)F)n1`, the AC50 was 2.66 µM (active). In the case of `CCC(C)c1cc([N+](=O)[O-])cc([N+](=O)[O-])c1O` (stereo unspecified), the outcome is reported as “inactive”. In the case of `COS(=O)(=O)OC`, the outcome is reported as “inactive”. With `Nc1ccc(-c2ccc(N)cc2)cc1` the outcome was “inactive”. In the case of `Cc1cccc([N+](=O)[O-])c1`, the outcome is reported as “inactive”. In the case of `O=C(O)C(F)(F)C(F)(F)C(F)(F)C(F)(F)C(F)(F)C(F)(F)C(F)(F)C(F)(F)F`, the outcome is reported as “inactive”. For `CCCCCCCCCC[N+](C)(C)CCCCCCCCCC`, the outcome was “inactive”. For `ClC1=C(Cl)[C@]2(Cl)[C@@H]3[C@H]4C[C@H]([C@@H]5O[C@H]45)[C@@H]3[C@@]1(Cl)C2(Cl)Cl`, the outcome was “inactive”. For `Clc1ccc(Cl)cc1`, the outcome was “inactive”. In the case of `Oc1c(Cl)c(Cl)c(Cl)c(Cl)c1Cl`, the outcome is reported as “inactive”. With `C[C@]12CCC(=O)C=C1CC[C@@H]1[C@@H]2CC[C@@]2(C)[C@H]1CC[C@]2(C)O` the outcome was “inactive”. With `O=C(NC(=O)c1c(F)cccc1F)Nc1cc(Cl)c(OC(F)(F)C(F)F)c(Cl)c1` the outcome was “inactive”.
